# The whole screen tested about 5,500 compounds, of which about 2,000 (36%) were called active. Roughly 18% stayed inconclusive and do not appear here. The list shows a part of the results. Values without a mark were called inactive. Cut-off read from the data, not from the text of the source: active = normalized growth mostly below about 0.91 (no sharp cut-off); inconclusive = no clear call, values can overlap the other calls; inactive = mostly above about 0.92.
# Test: chemical genetic growth profiling, strain panel (AID 1159580);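 note: tested at 20 µM; growth read once vehicle control cultures reached saturation at 30 °C; 1 = growth at the plate median or of vehicle wells; lower values mean less growth of the strain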
# Details: growth OD
structure (smiles),measurement,setting,value
COC(=O)[C@@]1(C)CCC[C@]2(C)c3ccc(O)c(C(C)C)c3CCC12 (stereo partly specified),normalized growth,"S. cerevisiae deletion strains, locus YJR066W, strain TOR1, active compounds read low",0.689 (active)
same,normalized growth,"S. cerevisiae deletion strains, locus YKL009W, strain mrt4, active compounds read low",0.859 (active)
same,normalized growth,"S. cerevisiae deletion strains, locus YKL068W, active compounds read low",0.979
same,normalized growth,"S. cerevisiae deletion strains, locus YKL085W, strain MDH1 (second series), active compounds read low",0.522 (active)
same,normalized growth,"S. cerevisiae deletion strains, locus YKL085W, strain MDH1, active compounds read low",0.522 (active)
same,normalized growth,"S. cerevisiae deletion strains, locus YKL160W, strain elf1, active compounds read low",0.881 (active)
same,normalized growth,"S. cerevisiae deletion strains, locus YKR001C, strain vps1, active compounds read low",0.231 (active)
same,normalized growth,"S. cerevisiae deletion strains, locus YKR026C, strain gcn3, active compounds read low",0.978
same,normalized growth,"S. cerevisiae deletion strains, locus YKR091W, strain srl3, active compounds read low",0.976
same,normalized growth,"S. cerevisiae deletion strains, locus YLL001W, strain dnm1, active compounds read low",0.937
same,normalized growth,"S. cerevisiae deletion strains, locus YLL026W, active compounds read low",0.843 (active)
same,normalized growth,"S. cerevisiae deletion strains, locus YLL041C, strain sdh2, active compounds read low",0.965
same,normalized growth,"S. cerevisiae deletion strains, locus YLR027C, strain aat2, active compounds read low",0.354 (active)
same,normalized growth,"S. cerevisiae deletion strains, locus YLR039C, strain RIC1, active compounds read low",0.245 (active)
same,normalized growth,"S. cerevisiae deletion strains, locus YLR058C, strain SHM2, active compounds read low",0.661 (active)
same,normalized growth,"S. cerevisiae deletion strains, locus YLR102C, strain apc9, active compounds read low",0.95
same,normalized growth,"S. cerevisiae deletion strains, locus YLR113W, strain HOG1, active compounds read low",0.284 (active)
same,normalized growth,"S. cerevisiae deletion strains, locus YLR221C, strain rsa3, active compounds read low",0.619 (active)
same,normalized growth,"S. cerevisiae deletion strains, locus YLR258W, strain gsy2, active compounds read low",0.786 (active)
same,normalized growth,"S. cerevisiae deletion strains, locus YLR262C, strain YPT6 (second series), active compounds read low",0.208 (active)
same,normalized growth,"S. cerevisiae deletion strains, locus YLR268W, strain sec22, active compounds read low",0.85 (active)
same,normalized growth,"S. cerevisiae deletion strains, locus YLR320W, strain mms22, active compounds read low",0.695 (active)
same,normalized growth,"S. cerevisiae deletion strains, locus YLR330W, strain CHS5, active compounds read low",0.662 (active)
same,normalized growth,"S. cerevisiae deletion strains, locus YLR342W, strain FKS1 (second series), active compounds read low",0.42 (active)
same,normalized growth,"S. cerevisiae deletion strains, locus YLR342W, strain FKS1, active compounds read low",0.596 (active)
same,normalized growth,"S. cerevisiae deletion strains, locus YLR357W, strain rsc2, active compounds read low",1
same,normalized growth,"S. cerevisiae deletion strains, locus YLR370C, strain arc18, active compounds read low",1.01
same,normalized growth,"S. cerevisiae deletion strains, locus YLR371W, strain rom2, active compounds read low",0.444 (active)
same,normalized growth,"S. cerevisiae deletion strains, locus YLR384C, strain iki3, active compounds read low",0.998
same,normalized growth,"S. cerevisiae deletion strains, locus YLR418C, strain cdc73, active compounds read low",0.297 (active)
same,normalized growth,"S. cerevisiae deletion strains, locus YML016C, strain PPZ1, active compounds read low",0.889 (active)
same,normalized growth,"S. cerevisiae deletion strains, locus YML032C, strain rad52, active compounds read low",0.732 (active)
same,normalized growth,"S. cerevisiae deletion strains, locus YML120C, strain ndi1, active compounds read low",0.222 (active)
same,normalized growth,"S. cerevisiae deletion strains, locus YML124C, strain tub3, active compounds read low",0.922 (active)
same,normalized growth,"S. cerevisiae deletion strains, locus YMR058W, strain fet3, active compounds read low",0.919
same,normalized growth,"S. cerevisiae deletion strains, locus YMR078C, strain ctf18, active compounds read low",0.96
same,normalized growth,"S. cerevisiae deletion strains, locus YMR125W, strain sto1, active compounds read low",0.959
same,normalized growth,"S. cerevisiae deletion strains, locus YMR129W, active compounds read low",0.96
same,normalized growth,"S. cerevisiae deletion strains, locus YMR205C, strain PFK2, active compounds read low",0.649 (active)
same,normalized growth,"S. cerevisiae deletion strains, locus YMR223W, strain ubp8, active compounds read low",0.828 (active)
same,normalized growth,"S. cerevisiae deletion strains, locus YMR231W, strain pep5, active compounds read low",0.996
same,normalized growth,"S. cerevisiae deletion strains, locus YMR263W, strain SAP30, active compounds read low",0.657 (active)
same,normalized growth,"S. cerevisiae deletion strains, locus YMR307W, strain GAS1, active compounds read low",0.509 (active)
same,normalized growth,"S. cerevisiae deletion strains, locus YNL067W, strain RPL9B, active compounds read low",0.903
same,normalized growth,"S. cerevisiae deletion strains, locus YNL071W, strain lat1, active compounds read low",0.684 (active)
same,normalized growth,"S. cerevisiae deletion strains, locus YNL153C, strain GIM3, active compounds read low",0.788 (active)
same,normalized growth,"S. cerevisiae deletion strains, locus YNL183C, strain NPR1, active compounds read low",0.715 (active)
same,normalized growth,"S. cerevisiae deletion strains, locus YNL209W, strain ssb2, active compounds read low",0.856 (active)
same,normalized growth,"S. cerevisiae deletion strains, locus YNL233W, strain BNI4, active compounds read low",0.563 (active)
same,normalized growth,"S. cerevisiae deletion strains, locus YNL248C, strain rpa49, active compounds read low",0.916
same,normalized growth,"S. cerevisiae deletion strains, locus YNL250W, strain rad50, active compounds read low",0.934
same,normalized growth,"S. cerevisiae deletion strains, locus YNL271C, strain bni1, active compounds read low",0.971
same,normalized growth,"S. cerevisiae deletion strains, locus YNL298W, strain CLA4, active compounds read low",0.883 (active)
same,normalized growth,"S. cerevisiae deletion strains, locus YNL307C, strain MCK1, active compounds read low",0.502 (active)
same,normalized growth,"S. cerevisiae deletion strains, locus YNL322C, strain KRE1 (second series), active compounds read low",0.985
same,normalized growth,"S. cerevisiae deletion strains, locus YNR049C, strain mso1, active compounds read low",0.964
same,normalized growth,"S. cerevisiae deletion strains, locus YNR052C, strain pop2, active compounds read low",0.629 (active)
same,normalized growth,"S. cerevisiae deletion strains, locus YOL012C, strain htz1",0.967
same,normalized growth,"S. cerevisiae deletion strains, locus YOL147C, strain pex11, active compounds read low",0.681 (active)
same,normalized growth,"S. cerevisiae deletion strains, locus YOR001W, strain rrp6, active compounds read low",0.636 (active)
same,normalized growth,"S. cerevisiae deletion strains, locus YOR061W, strain CKA2, active compounds read low",0.859 (active)
same,normalized growth,"S. cerevisiae deletion strains, locus YOR069W, strain VPS5, active compounds read low",0.854 (active)
same,normalized growth,"S. cerevisiae deletion strains, locus YOR070C, strain gyp1, active compounds read low",0.693 (active)
same,normalized growth,"S. cerevisiae deletion strains, locus YOR080W, strain dia2, active compounds read low",0.715 (active)
same,normalized growth,"S. cerevisiae deletion strains, locus YOR083W, strain WHI5, active compounds read low",0.835 (active)
same,normalized growth,"S. cerevisiae deletion strains, locus YOR106W, strain vam3, active compounds read low",0.373 (active)
same,normalized growth,"S. cerevisiae deletion strains, locus YOR136W, strain idh2, active compounds read low",0.929
same,normalized growth,"S. cerevisiae deletion strains, locus YOR144C, strain elg1, active compounds read low",0.711 (active)
same,normalized growth,"S. cerevisiae deletion strains, locus YOR184W, strain ser1, active compounds read low",0.355 (active)
same,normalized growth,"S. cerevisiae deletion strains, locus YOR231W, strain MKK1, active compounds read low",0.575 (active)
same,normalized growth,"S. cerevisiae deletion strains, locus YOR265W, strain rbl2, active compounds read low",0.741 (active)
same,normalized growth,"S. cerevisiae deletion strains, locus YOR270C, strain vph1, active compounds read low",0.612 (active)
same,normalized growth,"S. cerevisiae deletion strains, locus YOR290C, strain snf2, active compounds read low",0.776 (active)
same,normalized growth,"S. cerevisiae deletion strains, locus YOR316C, strain cot1, active compounds read low",0.984
same,normalized growth,"S. cerevisiae deletion strains, locus YPL051W, strain arl3, active compounds read low",0.539 (active)
same,normalized growth,"S. cerevisiae deletion strains, locus YPL055C, strain LGE1, active compounds read low",0.403 (active)
same,normalized growth,"S. cerevisiae deletion strains, locus YPL078C, strain atp4, active compounds read low",0.924
same,normalized growth,"S. cerevisiae deletion strains, locus YPL106C, strain sse1, active compounds read low",0.505 (active)
same,normalized growth,"S. cerevisiae deletion strains, locus YPL240C, strain hsp82, active compounds read low",0.697 (active)
same,normalized growth,"S. cerevisiae deletion strains, locus YPL256C, strain CLN2, active compounds read low",0.682 (active)
same,normalized growth,"S. cerevisiae deletion strains, locus YPR119W, strain clb2, active compounds read low",0.799 (active)
same,normalized growth,"S. cerevisiae deletion strains, locus YPR141C, strain kar3, active compounds read low",0.987
same,normalized growth,"S. cerevisiae deletion strains, locus YPR163C, strain tif3, active compounds read low",0.817 (active)
same,normalized growth,"S. cerevisiae deletion strains, locus YPR167C, strain met16, active compounds read low",0.773 (active)
same,normalized growth,"S. cerevisiae deletion strains, strain wtn01, active compounds read low",0.812 (active)
same,normalized growth,"S. cerevisiae strains, strain wild type, active compounds read low",0.458 (active)
